Source: PubChem
Sampled rows, rich in hits. Any-hit rate of the full collection: about 21%.
ClpP mod – qHTS Assay for Activators of ClpP | purified B. subtilis ClpP, FRET peptide cleavage, 20 min | Potency, µM (highest dose often 57.5 µM), without a hit: top-dose activity change, negative = active | AID 651965, 2013 | actives 1.9% (n = 340,000) | ATP-dependent Clp protease proteolytic subunit (Bacillus subtilis (strain 168)), P80244; active = well fitted falling curve with a large enough effect; inconclusive = small, poorly fitted or top-dose-only effect; inactive = no such curve, though single readings can be large or run the other way; also: potency is read from the fitted curve at half-maximal effect; the source files actives as falling curves though it sought activators and does not explain the sign; nearly all actives have a fitted effect of over 65% in size
Target sequence (P80244 whole entry, looked up): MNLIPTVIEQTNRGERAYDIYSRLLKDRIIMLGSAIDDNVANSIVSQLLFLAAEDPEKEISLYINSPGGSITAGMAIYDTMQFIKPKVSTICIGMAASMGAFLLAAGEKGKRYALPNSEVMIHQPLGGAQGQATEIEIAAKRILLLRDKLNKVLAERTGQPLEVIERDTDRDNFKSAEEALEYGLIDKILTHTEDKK
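ClpP 10 microg/mL final, pH 8 Tris/KCl buffer with BSA, glycerol, Tween-20; compound pinned in; FRET-FV substrate; RT 20 min; Ex320/Em430; ΔFRET vs ADEP 5.8 microM, DMSO, no enzyme.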
IL1B secr inh – inflammasome signaling inhibition, IL-1 beta readout | THP-1 LPS/ATP IL-1B secretion, AlphaLISA, 16 h; hits give low values | activity change, % at 57.5 µM | actives 4.7% (n = 360,000); in the data active = activity change below about -50%; inconclusive = mostly about -30% to -49%; also: % is scaled to controls: 0 for no effect and ±100 for the full control effect
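THP-1 cells pretreated 1 hr with compounds (up to 57.5 uM final), then stimulated with LPS (250 ng/mL final) plus ATP (1.25 mM final); secreted IL-1B measured by AlphaLISA after 16 hr, decreased signal indicating inhibition.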
DRD3 agonist – D3 dopamine receptor (human) agonism | P35462 | max activation, % | actives 0.58% (n = 410,000) | D3R DiscoveRx beta-arrestin cells, luminescence, 90 min; in the data active = max activation above about 30%; also: 0% is about no effect
Target sequence (P35462 whole entry, looked up): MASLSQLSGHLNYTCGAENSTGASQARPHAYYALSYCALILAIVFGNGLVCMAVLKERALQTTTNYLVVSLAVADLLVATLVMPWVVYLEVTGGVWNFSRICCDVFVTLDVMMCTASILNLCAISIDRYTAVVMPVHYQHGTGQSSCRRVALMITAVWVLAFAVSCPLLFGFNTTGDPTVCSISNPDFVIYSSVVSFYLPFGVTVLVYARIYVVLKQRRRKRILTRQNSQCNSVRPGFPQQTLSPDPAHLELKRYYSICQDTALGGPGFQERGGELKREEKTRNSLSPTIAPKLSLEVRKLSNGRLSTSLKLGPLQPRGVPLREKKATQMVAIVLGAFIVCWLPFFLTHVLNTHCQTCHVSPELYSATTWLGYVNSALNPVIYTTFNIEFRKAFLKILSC
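Agonist-mode cell screen: cells plated at 1500/well and incubated overnight at 37 °C, then exposed to library compounds for 90 min at 37 °C. Detection reagent was added for 30–60 min at room temperature, and luminescence was read.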
DRD3 antagonist – antagonists of human D3 dopamine receptor | P35462 | D3R cells, DiscoveRx beta-arrestin luminescence, antagonist mode; hits give low values | actives 2.5% (n = 360,000) | max response, negative = inhibition, % | AID 652054; in the data active = max response below about -50%; inconclusive = no clear call, values can overlap the other calls; also: % is scaled to controls: 0 for no effect and ±100 for the full control effect
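Cells plated overnight at 1500 cells/well, then exposed to library compounds with dopamine controls for 90 minutes at 37 degrees C. DiscoveRx reagent added for 30–60 minutes at room temperature; luminescence read, quantitative HTS format.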
TDP1 cell CPT – DT40-hTDP1 cell growth loss with CPT. chicken DT40 Tdp1-/-;hTDP1 cells + 20 nM CPT, ATP luminescence, 48 h. Potency, µM (highest dose often 46.2 µM), inactives show at the highest dose activity change, negative = growth inhibition, most hits filed as inhibitors. actives 12% (n = 420,000). AID 686979; also: potency is read from the fitted curve at half-maximal effect; % is scaled to controls: 0 for no effect and ±100 for the full control effect; nearly all actives have a fitted effect of over 55% in size
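Cell growth measured by CellTiter-Glo luminescence after a minimum 48 h, 37 C compound exposure with 20 nM CPT in Tdp1-knockout DT40 cells stably expressing hTDP1, seeded 400/well; qHTS titration format.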
DT40 TDP1 no CPT – qHTS for Inhibitors of human tyrosyl-DNA phosphodiesterase 1 (TDP1): qHTS in cells in absence of CPT. DT40 Tdp1-/- hTDP1 cells, no CPT, ATP luminescence, 48 h. Potency, µM (titrated, usually from 46.2 µM), without a hit: at the highest dose activity change, negative = growth inhibition, actives largely listed as inhibitors. actives 15% (n = 420,000). AID 686978, 2013; also: potency is read from the fitted curve at half-maximal effect; % is scaled to controls: 0 for no effect and ±100 for the full control effect; nearly all actives have a fitted effect of over 55% in size
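Growth kinetics read by CellTiter-Glo luminescence after ≥48 hr at 37 °C. Cells: DT40 Tdp1-/- stably carrying human TDP1, 400 per well, compound exposure in the absence of CPT (DMSO vehicle).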
An asterisk follows results filed as active. Unless noted, calls follow the shape of the dose curve; as a rule, active = well fitted inhibition curve with a large enough effect; inconclusive = small, poorly fitted or top-dose-only effect; inactive = flat fitted curve, though single readings scatter.

COc1ccc(Br)cc1/C=N/NC(=O)c1ccc2nc[nH]c2c1 was read as ClpP mod -11%, IL1B secr inh -29, DRD3 agonist -6, DRD3 antagonist -24, TDP1 cell CPT 0% and DT40 TDP1 no CPT 10%.
CCCNC(=O)c1cc(C2CCCN(C(=O)c3ccc(OC)cc3)C2)on1 (centres undefined) was read as ClpP mod 0%, IL1B secr inh -7, DRD3 agonist -4, DRD3 antagonist -9, TDP1 cell CPT -8% and DT40 TDP1 no CPT -27%.
`COCc1c(C(=O)N2CCN(Cc3ccc(C#N)cc3)CC2)oc2ccccc12` gave IL1B secr inh -11, DRD3 agonist -8, DRD3 antagonist -24, TDP1 cell CPT -30% and DT40 TDP1 no CPT 21µM*.
Screening Cn1c(N)c(C(=O)COC(=O)c2cc(-c3ccccc3)nc3ccccc23)c(=O)n(Cc2ccccc2)c1=O returned ClpP mod -23%, IL1B secr inh 0, DRD3 agonist 10, DRD3 antagonist 24, TDP1 cell CPT inconclusive and DT40 TDP1 no CPT inconclusive.
O=C(CNc1ccccc1F)Nc1cccc(S(=O)(=O)N2CCCCC2)c1 was read as IL1B secr inh -8, DRD3 agonist -15, DRD3 antagonist -5, TDP1 cell CPT -17% and DT40 TDP1 no CPT -21%.
For O=C(NCC1CCCO1)C(c1ccncc1)N(Cc1cccs1)C(=O)CN1C(=O)c2ccccc2S1(=O)=O (centres undefined) the results were IL1B secr inh 20, DRD3 agonist 3, DRD3 antagonist 14, TDP1 cell CPT 9% and DT40 TDP1 no CPT 0%.
For O=C(NC(=S)Nc1ccc(CN2CCCCC2)cc1)c1cccc(OCc2ccccc2)c1 the results were IL1B secr inh 0, DRD3 agonist -13, DRD3 antagonist inconclusive, TDP1 cell CPT 9.2µM* and DT40 TDP1 no CPT 12µM*.
`O=C1c2cccc3cccc(c23)C(=O)N1CCN1CCN(CC(O)COc2ccccc2)CC1` (centres undefined) gave ClpP mod -2%, IL1B secr inh 2, DRD3 agonist -13, DRD3 antagonist -2, TDP1 cell CPT -14% and DT40 TDP1 no CPT -29%.
Screening COc1cc(NC(=O)C/C(C)=N/NC(=O)C2CCCCC2)c(OC)cc1Cl returned IL1B secr inh -16, DRD3 agonist -1, DRD3 antagonist 6, TDP1 cell CPT -10% and DT40 TDP1 no CPT -10%.
For Nc1ncc(-c2ccccc2)c(-c2ccc(O)cc2O)n1 the results were IL1B secr inh -92*, DRD3 agonist 2, DRD3 antagonist -9, TDP1 cell CPT -7% and DT40 TDP1 no CPT inconclusive.
Cn1c(=O)c2[nH]c(CN3CCCCC3)nc2n(C)c1=O was read as IL1B secr inh 22, DRD3 agonist -12, DRD3 antagonist 10, TDP1 cell CPT 7% and DT40 TDP1 no CPT 20%.
For CC1CCCN(c2nc3c(c(=O)[nH]c(=O)n3C)n2CCSc2nc3ccccc3o2)C1 (centres undefined) the results were ClpP mod 2%, IL1B secr inh 12, DRD3 agonist -5, DRD3 antagonist inconclusive, TDP1 cell CPT -7% and DT40 TDP1 no CPT -18%.
CC(C)CC(N)C(=O)OCc1ccc([N+](=O)[O-])cc1 (centres undefined) was read as ClpP mod 0%, IL1B secr inh 17, DRD3 agonist 10, DRD3 antagonist 23, TDP1 cell CPT 0% and DT40 TDP1 no CPT -14%.
O=C(NCc1ccc(Cl)cc1)C1CCN(S(=O)(=O)c2cc([N+](=O)[O-])ccc2Cl)CC1 was read as ClpP mod -1%, IL1B secr inh -17, DRD3 agonist 0, DRD3 antagonist 28, TDP1 cell CPT 23µM* and DT40 TDP1 no CPT 16µM*.
COc1ccc(C2c3ccc(O)cc3Oc3ncn4nc(-c5cccnc5)nc4c32)cc1OC (centres undefined) was read as IL1B secr inh -25, DRD3 agonist 16, DRD3 antagonist 4, TDP1 cell CPT inconclusive and DT40 TDP1 no CPT 12µM*.
Cc1onc(-c2ccccc2)c1C(=O)NNC(=S)NC(=O)/C=C/c1cccs1 was read as ClpP mod 1%, IL1B secr inh 30, DRD3 agonist -25, DRD3 antagonist inconclusive, TDP1 cell CPT 16µM* and DT40 TDP1 no CPT 23µM*.
`Cc1c(Cl)cccc1NC(=O)C1CC(=O)N(C2CCCC2)C1` (centres undefined) gave IL1B secr inh -58*, DRD3 agonist 3, DRD3 antagonist 3, TDP1 cell CPT 0% and DT40 TDP1 no CPT -7%.
Screening CC(C)(C)OC(=O)n1cc(C(=O)c2ccccc2O)cn1 returned IL1B secr inh 6, DRD3 agonist 25, DRD3 antagonist 7, TDP1 cell CPT 3% and DT40 TDP1 no CPT -17%.
For CC1CCN(S(=O)(=O)c2cccc(-c3cn4cc(Cl)ccc4n3)c2)CC1 the results were ClpP mod 35µM*, IL1B secr inh 4, DRD3 agonist -7, DRD3 antagonist 10, TDP1 cell CPT inconclusive and DT40 TDP1 no CPT 23µM*.
Cc1ccc(-c2cc(C(=O)Nc3nccs3)c3ccccc3n2)o1 was read as ClpP mod -10%, IL1B secr inh -4, DRD3 agonist 18, DRD3 antagonist 25, TDP1 cell CPT inconclusive and DT40 TDP1 no CPT inconclusive.
Screening O=C(NCCc1ccccc1)C(=O)NCC(c1cccs1)S(=O)(=O)c1cccs1 (centres undefined) returned ClpP mod 0%, DRD3 agonist 0, TDP1 cell CPT 16µM* and DT40 TDP1 no CPT inconclusive.
For CN1CCN(C(=O)C2=C[C@H](c3csc4ccccc34)C[C@H](OCc3ccc(CO)cc3)O2)CC1 the results were ClpP mod -2%, IL1B secr inh -22, DRD3 agonist -29, DRD3 antagonist 10, TDP1 cell CPT inconclusive and DT40 TDP1 no CPT inconclusive.
`COCCn1c(SCC(=O)N2CCc3ccccc3C2)nc2cc(Cl)ccc2c1=O` gave ClpP mod -1%, IL1B secr inh -76*, DRD3 agonist 7, DRD3 antagonist 0, TDP1 cell CPT inconclusive and DT40 TDP1 no CPT 15µM*.
